COUP-TFII inh – NR2F2 transcriptional activity inhibitors, primary screen, cell-based, luciferase reporter, HEK293T, luminescence | HEK293T NGFI-A luciferase reporter | inhibition, % at 8.6 µM | 0.7% of 370,000 active | AID 686940, 2013;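 active means inhibition above a per-plate cutoff, mean inhibition of test wells between control levels plus 3 SD, cut at about 38% in these data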;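 further: cells cotransfected with COUP-TFII expression vector driving the NGFI-A reporter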
Target sequence (P24468 whole entry, looked up): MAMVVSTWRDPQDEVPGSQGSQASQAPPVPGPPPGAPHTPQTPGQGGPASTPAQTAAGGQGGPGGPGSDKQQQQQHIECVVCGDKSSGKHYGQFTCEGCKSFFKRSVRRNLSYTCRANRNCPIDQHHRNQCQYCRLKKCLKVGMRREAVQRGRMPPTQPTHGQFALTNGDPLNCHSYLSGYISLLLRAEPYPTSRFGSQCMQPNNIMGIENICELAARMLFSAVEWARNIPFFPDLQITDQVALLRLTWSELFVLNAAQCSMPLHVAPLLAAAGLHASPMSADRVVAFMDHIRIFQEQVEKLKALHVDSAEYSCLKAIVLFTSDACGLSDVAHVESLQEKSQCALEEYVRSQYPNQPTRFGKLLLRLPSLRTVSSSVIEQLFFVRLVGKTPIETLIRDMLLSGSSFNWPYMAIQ
SRC3 inh – SRC3 coactivator transcriptional activity inhibitors, primary screen, cell-based, luminescence; 0.17% of 360,000 active; HEK293 GAL4-SRC3 luciferase reporter; inhibition, % at 3.6 µM; Nuclear receptor coactivator 3 (Homo sapiens), Q9Y6Q9; AID 588352, 2011;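 active means inhibition above a per-campaign cutoff, the mean of all compounds plus 3 SD, cut at about 60% in these data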;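 further: higher means less SRC3-driven luciferase light from the GAL4 reporter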
GalR3 antag – GalR3 antagonists in HEK293 cells, primary screen, cell-based, fluorescence readout; Galanin receptor type 3 (Homo sapiens), O60755; HEK293 GalR3-CNG cAMP membrane potential fluorescence; galR3 body fused to GalR1 C-terminus; inhibition, % at 3 µM; 0.44% of 360,000 active; AID 651719, 2012;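 active means inhibition above the screen-wide average plus 3 SD, cut at about 13% in these data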;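 further: forskolin and galanin both at EC90 stimulate the cells; cAMP rise reported by CNG channel membrane potential dye signal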
Target sequence (O60755 1-299 limits assumed): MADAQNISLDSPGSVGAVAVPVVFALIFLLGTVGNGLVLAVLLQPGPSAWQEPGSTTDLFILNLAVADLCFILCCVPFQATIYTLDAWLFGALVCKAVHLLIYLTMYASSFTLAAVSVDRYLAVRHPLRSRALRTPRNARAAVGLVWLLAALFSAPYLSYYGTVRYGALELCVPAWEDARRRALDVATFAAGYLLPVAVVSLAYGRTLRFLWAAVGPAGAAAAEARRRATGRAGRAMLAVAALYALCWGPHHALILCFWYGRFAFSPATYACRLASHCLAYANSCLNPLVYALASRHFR
SRC2 inh – inhibition of GAL4-SRC2 driven luciferase reporter, primary screen, SRC2 inhibitor project, cell-based, luminescence; inhibition, % at 9 µM; 0.17% of 370,000 active; AID 651957, 2012; HEK293 GAL4-SRC2 luciferase reporter;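 active means inhibition above the mean inhibition of all tested compounds plus 3 SD, set per campaign, cut at about 52% in these data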
LRH-1 inv ag – LRH-1 (NR5A2) inverse agonists, primary screen, cell-based, luminescence, HEK293T, StAR-luciferase reporter; LRH-1 transfected, 24 h; 0.13% of 360,000 active; inhibition, % at 3.6 µM;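 active means inhibition above the mean inhibition of all tested compounds plus 3 SD, cut at about 73% in these data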
NCOA1 inh – SRC1 coactivator transcriptional activity inhibitors, primary screen, cell-based, luminescence. Nuclear receptor coactivator 1 (Homo sapiens), Q15788. HEK293 GAL4-SRC1 luciferase reporter. inhibition, % at 3.6 µM. 0.12% of 360,000 active. AID 588354, 2011;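 active means inhibition above the campaign mean plus 3 SD, with each screening campaign given its own cutoff, cut at about 60% in these data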
VP16 Luc counter – Gal4-VP16 luciferase reporter inhibitors, counter-screen for COUP-TFII antagonist project, cell-based, luminescence, HEK293 | inhibition, % at 8.5 µM | shares compounds with COUP-TFII inh | 25% of 2,500 active; in the data active means inhibition above about 13%
NR2F2 inh conf – NR2F2 transcriptional activity inhibitors, confirmation, cell-based, luciferase reporter, HEK293, triplicate; HEK293 NGFI-A luciferase reporter, luminescence; inhibition, % at 8.5 µM; shares compounds with COUP-TFII inh; 45% of 2,500 active;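 active means mean inhibition over three repeats above a set limit taken from the earlier primary screen, cut at about 38% in these data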
Hits are given with their value; 0 = inactive; - = no result given. In the library only some 1.1% were active in any assay of this set; here they are far more common.

SMILES | COUP-TFII inh | SRC3 inh | GalR3 antag | SRC2 inh | LRH-1 inv ag | NCOA1 inh | VP16 Luc counter | NR2F2 inh conf
COC(=O)c1c(-c2cccc3ccccc23)csc1NC(=O)Cc1ccc(OC)c(OC)c1 | 41.3 | 0 | 0 | 0 | 0 | 0 | 0 | 0
CCCc1cc(=O)[nH]c(SCC(=O)c2c[nH]c3ccccc23)n1 | 0 | 0 | 0 | 0 | 0 | 0 | - | -
O=S(=O)(c1cc(C(F)(F)F)ccc1Cl)N1CCN(c2ncnc3ccccc23)CC1 | 42 | 0 | 0 | 0 | 0 | 0 | 15 | 60
Cn1cccc1/C=N/N1CCN(Cc2ccc(Cl)cc2)CC1 | 0 | 0 | 0 | 0 | 0 | 0 | - | -
COC(=O)c1ccc(COC(=O)c2[nH]c(C)c(C(C)=O)c2C)o1 | 40.9 | 0 | 0 | 0 | 0 | 0 | 0 | 0
O=c1c(Cl)c(N2CCCCC2)cnn1-c1nc2ccccc2[nH]1 | 56 | 0 | 0 | 0 | 0 | 0 | 0 | 0
Nc1nnc(SCC(=O)NCCNC(=O)CSc2nnc(N)s2)s1 | 0 | 0 | 0 | 0 | 0 | 0 | - | -
CN(C(=O)CN1CCN(c2cc(-c3ccc(-c4ccccc4)cc3)ncn2)CC1)c1ccccc1 | 53.8 | 0 | 0 | 0 | 0 | 0 | 0 | 0
CN(C)CCNC(C(=O)Nc1cccc(S(=O)(=O)N2CCOCC2)c1)c1ccccc1 (stereo not drawn) | 0 | 0 | 0 | 0 | 0 | 0 | - | -
Cc1cc(NS(=O)(=O)c2ccc(NC(=O)c3ccc(Br)o3)cc2)nc(C)n1 | 0 | 0 | 0 | 0 | 0 | 0 | - | -
O=C(/C(=C\c1ccccc1)c1nc2ccccc2[nH]1)c1ccc(Cl)cc1 | 0 | 0 | 0 | 0 | 0 | 0 | - | -
O=C1/C(=C\c2ccccc2)CCC/C1=C/c1ccccc1 | 0 | 0 | 0 | 0 | 0 | 0 | - | -
O=C(N/N=C/c1ccc(Br)cc1)c1cc[n+](Cc2ccccc2)cc1 | 0 | 0 | 0 | 0 | 0 | 0 | - | -
CCOc1ccc(OCCC(=O)NNC(=O)c2ccccc2Cl)cc1 | 0 | 0 | 0 | 0 | 0 | 0 | - | -
CCN1CCN(CC(=O)N2c3ccccc3CC2C)CC1 (stereo not drawn) | 0 | 0 | 0 | 0 | 0 | 0 | - | -
COc1ccc(CNC(=O)c2cc(C3CC3)nc3c2cnn3C(C)C)cc1OC | 0 | 0 | 0 | 0 | 0 | 0 | - | -
O=C(/C=C/c1ccc(Cl)cc1)Nc1ccc(CN2CCOCC2)cc1 | 57.4 | 0 | 0 | 0 | 0 | 0 | 0 | 0
O=C(CCCN1C(=O)/C(=C/c2ccccc2Cl)SC1=S)NNC(=O)c1ccccc1Cl | 69.3 | 0 | 0 | 83.1 | 0 | 0 | 69.1 | 70.5
S=C1NC2=C(CCCC2=C2SCCS2)C(c2ccccc2)N1 (stereo not drawn) | 37.5 | 0 | 0 | 0 | 0 | 0 | 0 | 0
COCCn1c(C)cc(C(=O)CSc2nnnn2C2CCCC2)c1C | 58.8 | 0 | 0 | 0 | 0 | 0 | 34.6 | 68.5
Cc1ccccc1N=Nc1ccc(O)c2ncccc12 | 0 | 0 | 0 | 0 | 0 | 0 | - | -
O=C(COC(=O)c1ccccc1O)NC(c1ccccc1)c1ccccc1 | 41 | 0 | 0 | 0 | 0 | 0 | 0 | 0
CCn1cc(/C=C/c2cc[n+](C)cc2)c2ccccc21 | 42 | 0 | 0 | 0 | 0 | 0 | 0 | 0
Cc1cc2cc(CN(Cc3ccco3)S(=O)(=O)c3c(C)ccc4nsnc34)c(=O)[nH]c2cc1C | 0 | 0 | 0 | 0 | 0 | 0 | - | -
CC(C)CN(C(=O)CN1CCN(c2cccc(Cl)c2)CC1)c1c(N)n(CC(C)C)c(=O)[nH]c1=O | 0 | 0 | 0 | 0 | 0 | 0 | - | -
SMILES | COUP-TFII inh | SRC3 inh | GalR3 antag | SRC2 inh | LRH-1 inv ag | NCOA1 inh | VP16 Luc counter | NR2F2 inh conf
O=C(COc1ccc(Nc2ccccc2)cc1)Nc1ccncc1 | 48.2 | 0 | 0 | 0 | 0 | 0 | 0 | 0
Cn1cc(-c2csc(C(C)(O)c3cccnc3)n2)cn1 (stereo not drawn) | 0 | 0 | 0 | 0 | 0 | 0 | - | -
COc1cccc(C2NC(=S)NC3=C2CCc2ccccc23)c1 (stereo not drawn) | 0 | 0 | 0 | 0 | 0 | 0 | - | -
CCN(CC)c1ccc(C=Nc2ccccc2C)c(O)c1 | 0 | 0 | 0 | 0 | 0 | 0 | - | -
CC(C)(C)CCNc1nc(-c2ccccn2)nnc1-c1ccccc1 | 51.6 | - | - | - | - | - | 0 | 0
C=CC(=O)N1C/C(=C/c2ccc(F)cc2)C(=O)/C(=C\c2ccc(F)cc2)C1 | 106 | 0 | 0 | 96 | 0 | 0 | 86 | 104
Cc1ccc(OCCCC(=O)Nc2ccc(Cl)c(S(=O)(=O)N3CCOCC3)c2)cc1 | 57 | 0 | 0 | 0 | 0 | 0 | 0 | 0
Cn1c2ccccc2c(=O)c2cc(C#CC3(O)CCCCC3)ccc21 | 45 | 0 | 0 | 0 | 0 | 0 | 0 | 38
CN(c1ccccc1)S(=O)(=O)c1cccc(NC(=O)CN2CCCc3ccccc32)c1 | 39 | 0 | 0 | 0 | 0 | 0 | 0 | 0
NC1=C(Br)C(=O)c2ncccc2C1=O | 81 | 88 | 0 | 75 | 95 | 83 | 92 | 93
Cc1ccc(-c2nn(-c3ccccc3)cc2C=C2C(=O)CC(C)(C)CC2=O)cc1 | 0 | 0 | 0 | 0 | 0 | 0 | - | -
CCOC(=O)c1c(-c2ccccc2)csc1NC(=O)CSc1nc(N)cc(N)n1 | 60.6 | 0 | 0 | 0 | 0 | 0 | 0 | 0
O=C(NC(Cc1c[nH]c2ccccc12)C(=O)N/N=C/c1ccc(Cl)cc1)c1cccs1 (stereo not drawn) | 0 | 0 | 0 | 0 | 0 | 0 | - | -
Cc1ccc(NC(=O)/C=C/c2ccc(S(=O)(=O)N3CCOCC3)cc2)cc1S(=O)(=O)N(C)C | 49 | 0 | 0 | 0 | 0 | 0 | 0 | 44
CCN1/C(=C/c2ccc3cc(C)ccc3[n+]2C)Sc2ccc3sccc3c21 | 38 | 0 | 0 | 0 | 0 | 0 | 0 | 0
Cc1nnc(C)n1/N=C/c1ccccn1 | 0 | 0 | 0 | 0 | 0 | 0 | - | -
Cc1c(C)n(Cc2ccccc2)c2ncnc(Cl)c12 | 45 | 0 | 0 | 0 | 0 | 0 | 0 | 42
Cc1ccc(CNC(=O)C(=O)NCC2OCCN2S(=O)(=O)c2ccc(Br)cc2)cc1 (stereo not drawn) | 47.6 | 0 | 0 | 0 | 0 | 0 | 0 | 0
CCOC(=O)c1c(NC(=O)CSc2nnnn2-c2ccccc2OCC)sc2c1CC(C)(C)NC2(C)C | 0 | 0 | 0 | 0 | 0 | 0 | - | -
Cc1cc(C)cc(Oc2ccc(N)cc2)c1 | 51 | 0 | 0 | 0 | 0 | 0 | 20 | 0
CC(C)(C)c1ccccc1NC(=O)c1cc(-c2ccncc2)nc2ccccc12 | 0 | 0 | 0 | 0 | 0 | 0 | - | -
Cn1c(N)c(C(=O)COC(=O)[C@@H]2CCCN2S(=O)(=O)c2ccc(Cl)cc2)c(=O)n(C)c1=O | 0 | 0 | 0 | 0 | 0 | 0 | - | -
